Measurements from PubChem BioAssay (NCI).
The panel holds about 79,000 compounds, 15% with a hit somewhere; the sample as a whole holds those more often. Calls of active or inactive are those of the source. No stated cut-off is given here; in the data, active means growth inhibition above about 70%; inactive means the rest.

Key:
[1] = NCI Yeast Anticancer Drug Screen. Data for the rad52 strain (AID 147);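 further: 0% = growth of vehicle-treated control cultures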; settings: S. cerevisiae rad52 mutant growth inhibition, active compounds read high
Procedure, shortened: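 DNA repair-defective yeast; compound exposure; growth scored against vehicle controls.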

[2] = NCI Yeast Anticancer Drug Screen. Data for the wt1 strain (AID 149);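 further: 0% = growth of vehicle-treated wt1 cultures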; settings: S. cerevisiae wt1 strain (SPY 50644) growth inhibition, active compounds read high
Procedure, shortened: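 Vehicle-normalised growth inhibition; strain wt1; compound exposure.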

[3] = NCI Yeast Anticancer Drug Screen. Data for the rad50EPP+ strain (AID 151);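 further: 0% = growth of vehicle-treated control cultures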; settings: S. cerevisiae rad50 mutant strain, active compounds read high
Procedure, shortened: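 rad50EPP+ yeast treated with test compounds. Readout: growth vs vehicle control.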

[4] = NCI Yeast Anticancer Drug Screen. Data for the mgt1 strain (AID 153); settings: S. cerevisiae mgt1 mutant growth inhibition, active compounds read high
Procedure, shortened: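 Growth inhibition relative to vehicle controls was scored for the mgt1 yeast strain after compound exposure.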

[5] = NCI Yeast Anticancer Drug Screen. Data for the rad50 strain (AID 155);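 further: 0% = growth of vehicle-only cultures of the same strain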; settings: S. cerevisiae rad50 strain growth inhibition, active compounds read high
Procedure, shortened: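 A DNA repair-deficient yeast mutant serves as the test organism; compound-induced growth inhibition is calculated against vehicle-treated cells.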

[6] = NCI Yeast Anticancer Drug Screen. Data for the mec2-1 strain (AID 157); settings: S. cerevisiae mec2-1 strain, active compounds read high
Procedure, shortened: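 Growth inhibition is read against vehicle-treated controls after compound exposure of the mec2-1 yeast strain, which is defective in DNA damage repair or cell cycle control.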

[7] = NCI Yeast Anticancer Drug Screen. Data for the rad14 strain (AID 159);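 further: 0% = growth of vehicle-treated control cultures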; settings: S. cerevisiae rad14 strain growth inhibition, active compounds read high
Procedure, shortened: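 Vehicle-treated cultures served as the baseline for growth inhibition of a DNA repair-mutant yeast strain exposed to each compound.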

[8] = NCI Yeast Anticancer Drug Screen. Data for the sgs1 mgt1 strain (AID 161);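 further: 0% = growth of cultures given vehicle only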; settings: S. cerevisiae sgs1 mgt1 strain, active compounds read high
Procedure, shortened: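 Yeast cells carrying a defined DNA-repair defect were exposed to test compounds. Growth inhibition was measured relative to vehicle-treated controls.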

[9] = NCI Yeast Anticancer Drug Screen. Data for the CLN2oe strain (AID 163);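 further: 0% = growth of vehicle-only control cultures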; settings: S. cerevisiae CLN2oe strain, active compounds read high
Procedure, shortened: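 Compound-treated yeast; growth vs vehicle ctrl = % inhibition. Genetically altered strain (cell-cycle control).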

[10] = NCI Yeast Anticancer Drug Screen. Data for the cln2 rad14 strain (AID 165);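 further: 0% = growth equal to vehicle treated cultures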; settings: S. cerevisiae cln2 rad14 strain, active compounds read high
Procedure, shortened: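 Growth inhibition, relative to vehicle-treated controls, is the read-out. The test organism is a yeast strain with defined genetic alterations, cln2 rad14.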

[11] = NCI Yeast Anticancer Drug Screen. Data for the bub3 strain (AID 167); settings: S. cerevisiae bub3 mutant strain, active compounds read high
Procedure, shortened: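 Inhibition values come from growth of compound-treated mutant yeast normalised to vehicle-treated controls.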

[12] = NCI Yeast Anticancer Drug Screen. Data for the wt2 strain (AID 169);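 further: 0% = growth of vehicle-treated yeast cultures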; settings: S. cerevisiae wt2 strain growth inhibition, active compounds read high
Procedure, shortened: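 Compound exposure of yeast; growth compared with vehicle controls; inhibition reported.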

[13] = NCI Yeast Anticancer Drug Screen. Data for the mlh1 strain (AID 171);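 further: 0% = growth of vehicle-treated control cultures of the same strain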; settings: S. cerevisiae mlh1 strain growth inhibition, active compounds read high
Procedure, shortened: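 Compounds are applied to a genetically altered yeast strain, and its growth is compared with that of vehicle-treated cultures to give percent inhibition.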

[14] = NCI Yeast Anticancer Drug Screen. Data for the sgs1 strain (AID 173);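 further: 0% = growth of vehicle-only control cultures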; settings: S. cerevisiae sgs1 mutant, active compounds read high
Procedure, shortened: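 Compounds applied to genetically altered yeast; growth compared with vehicle-treated cultures to give % inhibition.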

[15] = NCI Yeast Anticancer Drug Screen. Data for the mlh1 rad18 strain (AID 175); settings: S. cerevisiae mlh1 rad18 strain growth inhibition, active compounds read high
Procedure, shortened: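 Cells of a genetically altered yeast strain, deficient in DNA damage repair, were treated with compound. Their growth was then compared with that of vehicle-treated cultures to give inhibition.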

[16] = NCI Yeast Anticancer Drug Screen. Data for the rad18 strain (AID 177); settings: S. cerevisiae rad18 mutant growth inhibition, active compounds read high
Procedure, shortened: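 Compounds are applied to a repair-deficient yeast strain, and growth is compared with that of vehicle-treated cultures to give percent inhibition.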

[17] = at 5.0 µM (retest, dose inferred, filed as 0.5)
[18] = at 50.0 µM (retest, dose inferred, filed as 5.0)

Measured: growth inhibition

Nc1nc(F)nc2c1ncn2C1OC(COP(=O)(O)O)C(O)C1O (centres undefined)
inactive: [1]; at 1.2 µM 2% | [1]; at 3.7 µM 5% | [1]; at 11.0 µM 12% | [1]; at 33.0 µM 22% | [1]; at 100.0 µM 52% | [2]; at 1.2 µM 1% | [2]; at 3.7 µM 1% | [2]; at 11.0 µM 2% | [2]; at 33.0 µM 5% | [2]; at 100.0 µM 2% | [3]; at 1.2 µM 3% | [3]; at 3.7 µM 12% | [3]; at 11.0 µM 26% | [3]; at 33.0 µM 43% | [3]; at 100.0 µM 67% | [4]; at 1.2 µM -3% | [4]; at 3.7 µM 0% | [4]; at 11.0 µM 2% | [4]; at 33.0 µM 5% | [4]; at 100.0 µM 12% | [5]; at 1.2 µM 3% | [5]; at 3.7 µM 9% | [5]; at 11.0 µM 18% | [5]; at 33.0 µM 32% | [5]; at 50.0 µM 11.1% | [5]; at 100.0 µM 61% | [6]; at 1.2 µM 1% | [6]; at 3.7 µM 7% | [6]; at 11.0 µM 13% | [6]; at 33.0 µM 27% | [6]; at 50.0 µM 4.2% | [7]; at 1.2 µM -1% | [7]; at 3.7 µM -2% | [7]; at 11.0 µM 2% | [7]; at 33.0 µM 5% | [7]; at 100.0 µM 19% | [8]; at 50.0 µM -1.15% | [9]; at 1.2 µM -4% | [9]; at 3.7 µM -5% | [9]; at 11.0 µM -5% | [9]; at 33.0 µM -5% | [9]; at 100.0 µM -2% | [10]; at 50.0 µM -3.75% | [11]; at 1.2 µM -8% | [11]; at 3.7 µM -8% | [11]; at 11.0 µM -3% | [11]; at 33.0 µM -10% | [11]; at 50.0 µM -29.9% | [11]; at 100.0 µM -1% | [12]; at 1.2 µM -2% | [12]; at 3.7 µM 1% | [12]; at 11.0 µM 1% | [12]; at 33.0 µM 6% | [12]; at 100.0 µM 18% | [13]; at 1.2 µM 0% | [13]; at 3.7 µM 2% | [13]; at 11.0 µM 5% | [13]; at 33.0 µM 9% | [13]; at 100.0 µM 19% | [14]; at 1.2 µM 18% | [14]; at 3.7 µM 30% | [14]; at 11.0 µM 39% | [14]; at 33.0 µM 47% | [14]; at 100.0 µM 53% | [15]; at 50.0 µM -26.4% | [16]; at 1.2 µM -2% | [16]; at 3.7 µM -1% | [16]; at 11.0 µM 1% | [16]; at 33.0 µM 5% | [16]; at 100.0 µM 19%
active: [6]; at 100.0 µM 87%

O=NN(CCCl)C(=O)NC1CCCCC1
inactive: [1]; at 1.2 µM 6% | [1]; at 3.7 µM 11% | [1]; at 11.0 µM 33% | [1]; at 33.0 µM 44% | [1]; at 100.0 µM 50% | [2]; at 1.2 µM -2% | [2]; at 3.7 µM -1% | [2]; at 11.0 µM 1% | [2]; at 33.0 µM 5% | [2]; at 100.0 µM -5% | [3]; at 1.2 µM 16% | [3]; at 3.7 µM 24% | [3]; at 11.0 µM 45% | [3]; at 33.0 µM 61% | [3]; at 100.0 µM 49% | [4]; at 1.2 µM -3% | [4]; at 3.7 µM -2% | [4]; at 11.0 µM 1% | [4]; at 33.0 µM 2% | [4]; at 100.0 µM 10% | [5]; at 1.2 µM 5% | [5]; at 3.7 µM 12% | [5]; at 11.0 µM 39% | [5]; at 33.0 µM 55% | [5]; at 100.0 µM 52% | [6]; at 1.2 µM -1% | [6]; at 3.7 µM 4% | [6]; at 11.0 µM 10% | [6]; at 33.0 µM 13% | [6]; at 100.0 µM 13% | [7]; at 1.2 µM 1% | [7]; at 3.7 µM 7% | [7]; at 11.0 µM 13% | [7]; at 33.0 µM 15% | [7]; at 100.0 µM 14% | [9]; at 1.2 µM -3% | [9]; at 3.7 µM -2% | [9]; at 11.0 µM -3% | [9]; at 33.0 µM -5% | [9]; at 100.0 µM 18% | [11]; at 1.2 µM -4% | [11]; at 3.7 µM -3% | [11]; at 11.0 µM 3% | [11]; at 33.0 µM 14% | [11]; at 100.0 µM 12% | [12]; at 1.2 µM -3% | [12]; at 3.7 µM -2% | [12]; at 11.0 µM 2% | [12]; at 33.0 µM 11% | [12]; at 100.0 µM 49% | [13]; at 1.2 µM 0% | [13]; at 3.7 µM 1% | [13]; at 11.0 µM 8% | [13]; at 33.0 µM 11% | [13]; at 100.0 µM 17% | [14]; at 1.2 µM 4% | [14]; at 3.7 µM 7% | [14]; at 11.0 µM 22% | [14]; at 33.0 µM 34% | [14]; at 100.0 µM 43% | [16]; at 1.2 µM 29% | [16]; at 3.7 µM 46% | [16]; at 100.0 µM 53%
active: [16]; at 11.0 µM 84% | [16]; at 33.0 µM 92%

CN(C)Cc1cccc(CN(C)C)[c]1[Sn]([Br])([c]1ccccc1)[c]1ccccc1
active: [1]; at 33.0 µM 74% | [1]; at 100.0 µM 97% | [2]; at 100.0 µM 96% | [5]; at 33.0 µM 82% | [5]; [18] 94% | [5]; at 50.0 µM 81.8% | [5]; at 100.0 µM 97% | [6]; [18] 98% | [6]; at 50.0 µM 86.2% | [6]; at 100.0 µM 94% | [7]; at 33.0 µM 78% | [7]; at 100.0 µM 97% | [8]; [18] 95% | [8]; at 50.0 µM 88.8% | [9]; at 100.0 µM 91% | [10]; at 50.0 µM 86.9% | [11]; [18] 95% | [11]; at 50.0 µM 88.8% | [11]; at 100.0 µM 95% | [12]; at 33.0 µM 87% | [12]; at 100.0 µM 97% | [13]; at 100.0 µM 96% | [14]; at 33.0 µM 81% | [14]; at 100.0 µM 97% | [15]; [18] 98% | [15]; at 50.0 µM 90.7% | [16]; at 11.0 µM 74% | [16]; at 33.0 µM 82% | [16]; at 100.0 µM 97%
inactive: [1]; at 1.2 µM 28% | [1]; at 3.7 µM 45% | [1]; at 11.0 µM 57% | [2]; at 1.2 µM 20% | [2]; at 3.7 µM 36% | [2]; at 11.0 µM 49% | [2]; at 33.0 µM 58% | [3]; at 1.2 µM 19% | [3]; at 3.7 µM 32% | [3]; at 11.0 µM 30% | [3]; at 33.0 µM 36% | [3]; at 100.0 µM 39% | [5]; at 1.2 µM 30% | [5]; at 3.7 µM 62% | [5]; [17] 44% | [5]; at 11.0 µM 69% | [6]; at 1.2 µM 2% | [6]; at 3.7 µM 22% | [6]; [17] 47% | [6]; at 11.0 µM 42% | [6]; at 33.0 µM 56% | [7]; at 1.2 µM -3% | [7]; at 3.7 µM 17% | [7]; at 11.0 µM 27% | [8]; [17] 18% | [9]; at 1.2 µM -8% | [9]; at 3.7 µM 1% | [9]; at 11.0 µM 15% | [9]; at 33.0 µM 30% | [10]; [17] 13% | [10]; [18] 66% | [11]; at 1.2 µM -7% | [11]; at 3.7 µM 6% | [11]; [17] 32% | [11]; at 11.0 µM 18% | [11]; at 33.0 µM 50% | [12]; at 1.2 µM 10% | [12]; at 3.7 µM 13% | [12]; at 11.0 µM 41% | [13]; at 1.2 µM -2% | [13]; at 3.7 µM 23% | [13]; at 11.0 µM 37% | [13]; at 33.0 µM 60% | [14]; at 1.2 µM 8% | [14]; at 3.7 µM 44% | [14]; at 11.0 µM 66% | [15]; [17] 44% | [16]; at 1.2 µM 42% | [16]; at 3.7 µM 67%
